GLP-1R inv ag = acts as inverse agonist at human GLP-1 receptor; HEK293 GLP-1R CRE-luciferase, luminescence, 24 h; GLP-1R form is constitutively active; Potency, µM (titrated, usually from 38.3 µM), actives largely listed as inhibitors; hit rate 1.6% among 410,000; AID 624417; further: nearly all actives have a fitted effect of over 55% in size
Target sequence (P43220 whole entry, looked up): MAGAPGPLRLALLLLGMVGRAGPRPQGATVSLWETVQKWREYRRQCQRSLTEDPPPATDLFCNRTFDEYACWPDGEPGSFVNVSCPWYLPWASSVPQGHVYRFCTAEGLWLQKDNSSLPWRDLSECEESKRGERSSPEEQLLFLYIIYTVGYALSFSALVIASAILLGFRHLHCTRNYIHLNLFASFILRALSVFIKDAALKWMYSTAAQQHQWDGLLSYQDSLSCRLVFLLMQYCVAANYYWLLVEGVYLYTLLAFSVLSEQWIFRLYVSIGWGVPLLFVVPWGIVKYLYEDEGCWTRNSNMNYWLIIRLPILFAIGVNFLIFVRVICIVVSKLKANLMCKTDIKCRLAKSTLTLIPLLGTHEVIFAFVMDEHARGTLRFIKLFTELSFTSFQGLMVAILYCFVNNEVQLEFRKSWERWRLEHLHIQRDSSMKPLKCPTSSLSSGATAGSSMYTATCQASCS
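Assay principle: reduced luminescence from a cAMP-responsive reporter in HEK293 cells co-expressing a constitutively active GLP-1R. Conditions: 24 hr compound incubation, 37 deg C, 5% CO2.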
GLP-1R agonist = activates the human GLP-1 receptor; P43220; HEK293 GLP-1R CRE-luciferase, luminescence, 4-6 h; cells express a hypersensitive GLP-1R form; Potency, µM (top dose mostly 45.6 µM), usual class: activators; hit rate 0.007% among 380,000; AID 624172
PTHR1 ag = PTHR1 (human) receptor agonism | HEK293 GP2 PTHR1 cells, GloSensor cAMP luminescence, 1 h | Q03431 | hit rate 0.075% among 410,000 | Potency, µM (doses to about 115 µM), most hits filed as activators; further: nearly all actives have a fitted effect of over 55% in size
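HEK-293-derived GP2 cells expressing PTHR1 and a GloSensor cAMP reporter, 3,000/well, plated overnight, given luciferin plus IBMX (each 0.5 mM as added) for 1 h at 37 °C, then compound for 1 h at 37 °C. Luminescence was read after 15 min at room temperature.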
GLP1R cytotox = cytotoxicity counter-screen for GLP-1 receptor inverse agonists | HEK293 cAMP-luciferase reporter cells, luminescence, 24 h | Potency, µM (titrated, usually from 38.3 µM), hits mostly inhibitors | hit rate 0.13% among 410,000;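 further: loss of luciferase light is scored as toxicity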
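Cells in DMEM/10% Nu serum/1% pen-strep, 1536-well format. Pre-incubated 12 h, dosed with 23 nL compound, incubated a further 24 h. Luciferase detection, 12 min at room temp, luminescence.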
Of the large screens only hits and unclear results are named; the others gave an inactive call. Shown are actives, neighbours in structure and some others; about 1.7% of the full set was active somewhere. The call rests on the fitted dose curve; in most records, active means well fitted curve in the direction sought with a large enough effect; inconclusive means small, poorly fitted or top-dose-only effect, or another doubt; inactive means no such curve, though single readings can be large; an effect the other way counts as inactive or inconclusive.

COc1cc(N/N=C/c2ccc(N(C)C)cc2)ncn1	GLP-1R inv ag inconclusive
O=C(Nc1cc(Cl)cc(Cl)c1)C1CC(=O)N(C2CCCC2)C1 (stereo unspecified)	GLP-1R inv ag 8.9µM
CCCOc1ccc(C(=O)NCC2OCCc3ccccc32)cc1 (stereo unspecified)	none
CS(=O)(=O)N(CCc1ccccc1)CC(=O)Nc1ccc(OCc2ccccc2)cc1	GLP-1R inv ag 11µM
Cc1ccc(-c2csc(N3CCN(CCCn4c(-c5ccncc5)nc5ccccc54)CC3)n2)cc1	GLP-1R inv ag inconclusive
COc1ccccc1N=CC=C1OC(C)(C)C(C)(C)O1	GLP-1R inv ag 2.2µM
O=C(CON=C1c2ccccc2-c2ccccc21)NC12CC3CC(CC(C3)C1)C2	GLP-1R inv ag 1µM
O=C(NCc1ccccc1Cl)C1CCCN(C(=O)c2cnn(-c3ccccc3)c2-n2cccc2)C1 (stereo unspecified)	GLP-1R inv ag inconclusive (no result: GLP-1R agonist)
Cc1cccc(NC(=O)c2ccc(Cl)c(S(=O)(=O)N3CCc4ccccc43)c2)n1	GLP-1R inv ag 11.2µM
O=C(NCCc1ccc(Cl)cc1)C1CCN(S(=O)(=O)c2ccc3[nH]ccc3c2)CC1	GLP-1R inv ag inconclusive (no result: GLP-1R agonist)
O=C(C1CCN(Cc2ccc(Cl)cc2)CC1)N1CCN(C(c2ccccc2)c2ccccc2)CC1	GLP-1R inv ag 4µM, GLP1R cytotox inconclusive
COc1ccc(OCC(O)CNCCOc2ccccc2OC)c(C(C)(C)C)c1 (stereo unspecified)	GLP-1R inv ag 12.6µM
O=C(NCCc1ccc(Cl)cc1)C(=O)NCC(c1ccco1)S(=O)(=O)c1ccc(Cl)cc1 (stereo unspecified)	none (no result: GLP-1R agonist)
Cc1c(C)c2ccc(OCC(=O)Nc3ccccn3)c(C)c2oc1=O	GLP-1R inv ag 10µM
Cc1ccc(NC(=O)c2ccc(Cl)c(NC(=O)c3cccs3)c2)cc1	GLP-1R inv ag 10µM
Cc1ncoc1C(=O)N1CCc2c([nH]c3ccccc23)C1c1ccccc1F (stereo unspecified)	none
O=C(COC(=O)c1cc([N+](=O)[O-])ccc1N1CCOCC1)NCc1ccc(Cl)cc1Cl	GLP-1R inv ag 11µM
COc1ccc(NC(=S)NCCSc2ccc(C)cc2)c(OC)c1	GLP-1R inv ag 10µM, GLP1R cytotox inconclusive
CSc1nc2cc(Oc3cccc(Cl)c3Cl)c(Cl)cc2[nH]1	GLP-1R inv ag 11.2µM
CNC(=S)N/N=C/c1c(C)cccc1Cl	GLP-1R inv ag inconclusive, GLP1R cytotox inconclusive
CC(=O)N1CCC2(CC1)OC(=O)C(C)=C2C(=O)Nc1cc(C)ccc1C	none (no result: GLP-1R agonist)
COc1cc(C2CC(=O)Nc3cc4c(cc32)OCCO4)cc(Br)c1OC (stereo unspecified)	none (no result: GLP-1R agonist)
CC(C)Nc1ccc(Nc2ccnc3cc4ccccc4cc23)cc1	GLP-1R inv ag 3.2µM, GLP1R cytotox 4.5µM
Cn1c(=O)n(Cc2ccccc2)c(=O)c2c1nc(NCC1CCCO1)n2Cc1ccccc1 (stereo unspecified)	GLP-1R inv ag 4µM, GLP1R cytotox inconclusive
COC(=O)c1ccc(NC(=S)NC2CC3CCC2C3)cc1 (stereo unspecified)	GLP-1R inv ag 10µM, GLP1R cytotox inconclusive
COC(=O)c1ccc(CN2CCC(CO)(Cc3ccccc3Cl)CC2)cc1	GLP-1R inv ag inconclusive
CC(C)(C)C(=O)Nc1nc(-c2ccc3c(c2)OCO3)cs1	GLP-1R inv ag 10µM
COc1cc(NC(=O)CN2C(=O)C(c3ccc(C)cc3)=NC23CCCCC3)cc(OC)c1	GLP-1R inv ag 10µM (no result: GLP-1R agonist)
COC(=O)c1sccc1S(=O)(=O)N(CC(=O)Nc1cc(C)ccc1C)c1ccc(C)c(C)c1	GLP-1R inv ag 13µM (no result: GLP-1R agonist)
CC12CC(NC(=O)N1c1cccc(C(=O)NCc3ccc4c(c3)OCO4)c1)c1cc(Cl)ccc1O2 (stereo unspecified)	GLP-1R inv ag 1.6µM, GLP1R cytotox inconclusive
COC(=O)/C=C1\OCc2cc(OC)c(OCc3ccccc3)cc21	none (no result: GLP-1R agonist)
O=C(Nc1ccccc1O)c1cc(S(=O)(=O)N2CCCC2)ccc1Cl	GLP-1R inv ag inconclusive (no result: GLP-1R agonist)
COC(=O)CSc1nc(Cc2ccccc2)nc2ccccc12	none
COc1cc(Cl)c(NS(=O)(=O)c2ccc3c(c2)CC(C)N3C(=O)C2CCC2)c(OC)c1 (stereo unspecified)	GLP-1R inv ag inconclusive (no result: GLP-1R agonist)
CCN(CC)CCNc1ccc(C)c2sc3ccc(O)cc3c(=O)c12	GLP-1R inv ag 10µM, GLP1R cytotox inconclusive
O=C1CCC(/C=C/c2ccccc2)=NN1Cc1ccc(Cl)c(Cl)c1	none
CCc1ccc(NC(=O)CSc2nccn2-c2ccc(OC)cc2)cc1	GLP-1R inv ag 10µM (no result: GLP-1R agonist)
C=CCNC(=S)N1CCN(c2ncc(C(F)(F)F)cc2Cl)CC1	GLP-1R inv ag 8.91µM
CCN(C(=O)Cn1ncc2c1-c1cc(C)ccc1OC2)c1cc(Cl)ccc1OC	GLP-1R inv ag inconclusive (no result: GLP-1R agonist)
Cc1cc(C)n(-c2nc3ccccc3nc2N2CCCCCC2)n1	GLP-1R inv ag 6.3µM, PTHR1 ag inconclusive
COC(c1ccccc1)c1nnc(CCC(=O)N(C)CCCC2CCCC2)o1 (stereo unspecified)	GLP-1R inv ag 10µM
CC(C)(C)CC(=O)OCC(=O)[C@@]12OC(C)(C)O[C@@H]1C[C@H]1[C@@H]3CCC4=CC(=O)C=C[C@]4(C)[C@@]3(F)[C@@H](O)C[C@]12C	none (no result: GLP-1R inv ag, PTHR1 ag, GLP1R cytotox)
CCOC(=O)Cn1c(S(=O)(=O)Cc2ccc(F)cc2)nc(-c2ccccc2)c1-c1ccccc1	none
CCCCNC(=S)Nc1ccccc1Cc1ccccc1	GLP-1R inv ag 11µM, GLP1R cytotox inconclusive
CCOc1ccc(CCNC(=O)CS(=O)(=O)Cc2nc(-c3cccc(Cl)c3)oc2C)cc1	GLP-1R inv ag inconclusive
OC(CNC1CCCCCC1)COc1cccc2ccccc12 (stereo unspecified)	GLP-1R inv ag 11µM, GLP1R cytotox inconclusive
Cc1ccnc(NC(=O)c2ccc(OCC3CCCO3)cc2)c1 (stereo unspecified)	GLP-1R inv ag 5.6µM
Cc1cc(C)cc(NC(=O)CN2C(=O)CSc3ccc(S(=O)(=O)N4CCCC4)cc32)c1	GLP-1R inv ag inconclusive (no result: GLP-1R agonist)
O=C(NCCCCc1ccccc1)c1ccccc1	none
Cc1cn2c(=O)cc(COc3ccccc3NC(=O)c3ccc(Cl)cc3)nc2s1	none
O=C(Cn1ncc(Cl)c(Cl)c1=O)N1CCN(Cc2ccccc2)CC1	GLP-1R inv ag inconclusive, GLP1R cytotox inconclusive
COc1cccc2c1C(=O)c1c(O)c3c(c(O)c1C2=O)C[C@@](O)(C(=O)CO)C[C@@H]3OC1CC(N)C(O)C(C)O1 (stereo partly specified)	GLP-1R inv ag 4.5µM, GLP1R cytotox inconclusive
CC(Sc1oc(-c2cccs2)nc1S(=O)(=O)c1ccccc1)c1ccccc1 (stereo unspecified)	GLP-1R inv ag inconclusive (no result: GLP-1R agonist)
CCCCC(CC)CNC(=O)CCCn1c(=O)[nH]c2ccsc2c1=O (stereo unspecified)	none
COc1ccccc1NC(=O)c1oc2ccccc2c1NC(=O)c1ccc(S(=O)(=O)N(C)C)cc1	none (no result: GLP-1R agonist)
COc1ccccc1N1CCN(Cc2ccc(OC)c(OC)c2OC)CC1	GLP1R cytotox inconclusive
Cc1ccc(CN(Cc2ccco2)C(=O)c2oc3c(C)c(C)ccc3c2C)cc1	GLP-1R inv ag inconclusive (no result: GLP-1R agonist)
COc1ccc(C)cc1NS(=O)(=O)c1ccc(NC(=O)CN(c2cc([N+](=O)[O-])ccc2C)S(C)(=O)=O)cc1	GLP-1R inv ag 1.8µM
COc1ccc(C(=O)c2ccc(Cl)cc2)c2ccccc12	GLP-1R inv ag 10µM
O=C(NCc1ccco1)c1cc(S(=O)(=O)N2CCCc3ccccc32)ccc1Cl	GLP-1R inv ag 4.5µM

Screens deposited in PubChem by National Center for Advancing Translational Sciences (NCATS).
